PubChem BioAssay AID1159580 (chemical genetic matrix, 2015)
“And” between values parts separate entries of the source, which are not always exact repeats. Equal entries are not always repeated. About 2,000 (36%) of roughly 5,500 compounds were called active. Another 18% or so got no clear call; they are omitted. Rule as the data show it: active = normalized growth mostly below about 0.91 (no sharp cut-off); inconclusive = no clear call, values can overlap the other calls; inactive = mostly above about 0.92. Some of the results follow.

Assay: chemical genetic growth profiling, strain panel (AID 1159580);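 also: tested at 20 µM; growth read once vehicle control cultures reached saturation at 30 °C; 1 = growth at the plate median or of vehicle wells; lower values mean less growth of the strain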
Settings: growth OD

Measured: normalized growth

O=C1NC(O)=NC1(c1ccccc1)c1ccccc1
inactive: S. cerevisiae deletion strains, locus YJR075W, strain HOC1, hits give low values 1.01 | S. cerevisiae deletion strains, locus YKL009W, strain mrt4, hits give low values 1.01 | S. cerevisiae deletion strains, locus YKL068W, hits give low values 1.02 | S. cerevisiae deletion strains, locus YKL085W, strain MDH1 (second series), hits give low values 1 | S. cerevisiae deletion strains, locus YKL085W, strain MDH1, hits give low values 1 | S. cerevisiae deletion strains, locus YKL160W, strain elf1, hits give low values 1.03 | S. cerevisiae deletion strains, locus YKL190W, strain CNB1, hits give low values 1.01 | S. cerevisiae deletion strains, locus YKR001C, strain vps1, hits give low values 1.01 | S. cerevisiae deletion strains, locus YKR026C, strain gcn3, hits give low values 1.02 | S. cerevisiae deletion strains, locus YKR091W, strain srl3, hits give low values 1.02 | S. cerevisiae deletion strains, locus YLL001W, strain dnm1, hits give low values 1.02 | S. cerevisiae deletion strains, locus YLL026W, hits give low values 1.01 | S. cerevisiae deletion strains, locus YLL041C, strain sdh2, hits give low values 1.01 | S. cerevisiae deletion strains, locus YLR027C, strain aat2, hits give low values 1.02 | S. cerevisiae deletion strains, locus YLR039C, strain RIC1, hits give low values 0.995 | S. cerevisiae deletion strains, locus YLR058C, strain SHM2, hits give low values 1.01 | S. cerevisiae deletion strains, locus YLR102C, strain apc9, hits give low values 1.02 | S. cerevisiae deletion strains, locus YLR113W, strain HOG1, hits give low values 1.01 | S. cerevisiae deletion strains, locus YLR221C, strain rsa3, hits give low values 1.03 | S. cerevisiae deletion strains, locus YLR258W, strain gsy2, hits give low values 1.03 | S. cerevisiae deletion strains, locus YLR262C, strain YPT6 (second series), hits give low values 1.05 | S. cerevisiae deletion strains, locus YLR262C, strain YPT6, hits give low values 1.03 | S. cerevisiae deletion strains, locus YLR268W, strain sec22, hits give low values 1.05 | S. cerevisiae deletion strains, locus YLR320W, strain mms22, hits give low values 1.03 | S. cerevisiae deletion strains, locus YLR330W, strain CHS5, hits give low values 1.01 | S. cerevisiae deletion strains, locus YLR342W, strain FKS1 (second series), hits give low values 0.985 | S. cerevisiae deletion strains, locus YLR342W, strain FKS1, hits give low values 1.02 | S. cerevisiae deletion strains, locus YLR357W, strain rsc2, hits give low values 1.01 | S. cerevisiae deletion strains, locus YLR370C, strain arc18, hits give low values 1.01 | S. cerevisiae deletion strains, locus YLR371W, strain rom2, hits give low values 1.02 | S. cerevisiae deletion strains, locus YLR384C, strain iki3, hits give low values 1.01 | S. cerevisiae deletion strains, locus YLR418C, strain cdc73, hits give low values 1 | S. cerevisiae deletion strains, locus YML016C, strain PPZ1, hits give low values 1.01 | S. cerevisiae deletion strains, locus YML032C, strain rad52, hits give low values 1.03 | S. cerevisiae deletion strains, locus YML120C, strain ndi1, hits give low values 1.02 | S. cerevisiae deletion strains, locus YML124C, strain tub3, hits give low values 1.01 | S. cerevisiae deletion strains, locus YMR058W, strain fet3, hits give low values 1.01 | S. cerevisiae deletion strains, locus YMR078C, strain ctf18, hits give low values 1.02 | S. cerevisiae deletion strains, locus YMR125W, strain sto1, hits give low values 1.02 | S. cerevisiae deletion strains, locus YMR129W, hits give low values 1.02 | S. cerevisiae deletion strains, locus YMR205C, strain PFK2, hits give low values 1.04 | S. cerevisiae deletion strains, locus YMR223W, strain ubp8, hits give low values 0.991 | S. cerevisiae deletion strains, locus YMR231W, strain pep5, hits give low values 1.02 | S. cerevisiae deletion strains, locus YMR263W, strain SAP30, hits give low values 1.01 | S. cerevisiae deletion strains, locus YMR307W, strain GAS1, hits give low values 0.906 | S. cerevisiae deletion strains, locus YNL067W, strain RPL9B, hits give low values 1.01 | S. cerevisiae deletion strains, locus YNL071W, strain lat1, hits give low values 1.02 | S. cerevisiae deletion strains, locus YNL128W, strain TEP1, hits give low values 1.01 | S. cerevisiae deletion strains, locus YNL153C, strain GIM3, hits give low values 1.01 and 0.985 | S. cerevisiae deletion strains, locus YNL175C, strain NOP13, hits give low values 0.974 | S. cerevisiae deletion strains, locus YNL183C, strain NPR1, hits give low values 0.954 | S. cerevisiae deletion strains, locus YNL197C, strain WHI3, hits give low values 0.983 | S. cerevisiae deletion strains, locus YNL209W, strain ssb2, hits give low values 1.02 | S. cerevisiae deletion strains, locus YNL224C, strain SQS1, hits give low values 0.984 | S. cerevisiae deletion strains, locus YNL233W, strain BNI4, hits give low values 1.01 | S. cerevisiae deletion strains, locus YNL248C, strain rpa49, hits give low values 1.01 | S. cerevisiae deletion strains, locus YNL250W, strain rad50, hits give low values 1.02 | S. cerevisiae deletion strains, locus YNL271C, strain bni1, hits give low values 1.02 | S. cerevisiae deletion strains, locus YNL298W, strain CLA4, hits give low values 1.01 | S. cerevisiae deletion strains, locus YNL307C, strain MCK1, hits give low values 1.02 | S. cerevisiae deletion strains, locus YNL322C, strain KRE1 (second series), hits give low values 1.01 | S. cerevisiae deletion strains, locus YNL322C, strain KRE1, hits give low values 1.01 and 0.973 | S. cerevisiae deletion strains, locus YNR049C, strain mso1, hits give low values 1.01 | S. cerevisiae deletion strains, locus YNR052C, strain pop2, hits give low values 1.01 | S. cerevisiae deletion strains, locus YOL006C, strain TOP1, hits give low values 1.01 | S. cerevisiae deletion strains, locus YOL012C, strain htz1 1.06 | S. cerevisiae deletion strains, locus YOL147C, strain pex11, hits give low values 1.01 | S. cerevisiae deletion strains, locus YOR001W, strain rrp6, hits give low values 1 | S. cerevisiae deletion strains, locus YOR061W, strain CKA2, hits give low values 1 | S. cerevisiae deletion strains, locus YOR069W, strain VPS5, hits give low values 1.01 | S. cerevisiae deletion strains, locus YOR070C, strain gyp1, hits give low values 1.01 | S. cerevisiae deletion strains, locus YOR080W, strain dia2, hits give low values 1.01 | S. cerevisiae deletion strains, locus YOR083W, strain WHI5 (second series), hits give low values 0.98 | S. cerevisiae deletion strains, locus YOR083W, strain WHI5, hits give low values 1.03 | S. cerevisiae deletion strains, locus YOR106W, strain vam3, hits give low values 1.02 | S. cerevisiae deletion strains, locus YOR136W, strain idh2, hits give low values 1.01 | S. cerevisiae deletion strains, locus YOR144C, strain elg1, hits give low values 1.01 | S. cerevisiae deletion strains, locus YOR184W, strain ser1, hits give low values 1.02 | S. cerevisiae deletion strains, locus YOR231W, strain MKK1, hits give low values 0.985 | S. cerevisiae deletion strains, locus YOR265W, strain rbl2, hits give low values 1.01 | S. cerevisiae deletion strains, locus YOR270C, strain vph1, hits give low values 1.03 | S. cerevisiae deletion strains, locus YOR290C, strain snf2, hits give low values 1.03 | S. cerevisiae deletion strains, locus YOR316C, strain cot1, hits give low values 1.02 | S. cerevisiae deletion strains, locus YPL051W, strain arl3, hits give low values 1 | S. cerevisiae deletion strains, locus YPL055C, strain LGE1, hits give low values 1.01 and 0.95 | S. cerevisiae deletion strains, locus YPL078C, strain atp4, hits give low values 1.01 | S. cerevisiae deletion strains, locus YPL106C, strain sse1, hits give low values 1.03 | S. cerevisiae deletion strains, locus YPL240C, strain hsp82, hits give low values 1.02 | S. cerevisiae deletion strains, locus YPL241C, strain CIN2, hits give low values 1 | S. cerevisiae deletion strains, locus YPL256C, strain CLN2, hits give low values 0.982 | S. cerevisiae deletion strains, locus YPR119W, strain clb2, hits give low values 1.02 | S. cerevisiae deletion strains, locus YPR141C, strain kar3, hits give low values 1.01 | S. cerevisiae deletion strains, locus YPR163C, strain tif3, hits give low values 1.02 | S. cerevisiae deletion strains, locus YPR167C, strain met16, hits give low values 1.02 | S. cerevisiae deletion strains, strain wtn01, hits give low values 1.03 | S. cerevisiae strains, strain wild type, hits give low values 1.01
